Reference: ChEMBL document CHEMBL1961873, “Compounds: GSK PKIS; Assays: Nanosyn kinase panel” (2012)

Columns and labels:
[1] = target: Leukocyte tyrosine kinase receptor (Homo sapiens) (UniProt P29376); conditions: at 1 µM;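 also: each value is the mean inhibition of LTK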
[2] = target: Tyrosine-protein kinase Lyn (Homo sapiens) (UniProt P07948); conditions: at 0.1 µM
[3] = target: Tyrosine-protein kinase Lyn (Homo sapiens) (UniProt P07948); conditions: at 1 µM
[4] = target: Tyrosine-protein kinase Lyn (Homo sapiens) (UniProt P07948); conditions: at 0.1 µM; remark: listed apart in the source
[5] = target: Tyrosine-protein kinase Lyn (Homo sapiens) (UniProt P07948); conditions: at 1 µM; remark: listed apart in the source
[6] = target: T1, Tyrosine-protein kinase Mer (Homo sapiens) (UniProt Q12866); conditions: at 0.1 µM
T1 sequence (whole entry): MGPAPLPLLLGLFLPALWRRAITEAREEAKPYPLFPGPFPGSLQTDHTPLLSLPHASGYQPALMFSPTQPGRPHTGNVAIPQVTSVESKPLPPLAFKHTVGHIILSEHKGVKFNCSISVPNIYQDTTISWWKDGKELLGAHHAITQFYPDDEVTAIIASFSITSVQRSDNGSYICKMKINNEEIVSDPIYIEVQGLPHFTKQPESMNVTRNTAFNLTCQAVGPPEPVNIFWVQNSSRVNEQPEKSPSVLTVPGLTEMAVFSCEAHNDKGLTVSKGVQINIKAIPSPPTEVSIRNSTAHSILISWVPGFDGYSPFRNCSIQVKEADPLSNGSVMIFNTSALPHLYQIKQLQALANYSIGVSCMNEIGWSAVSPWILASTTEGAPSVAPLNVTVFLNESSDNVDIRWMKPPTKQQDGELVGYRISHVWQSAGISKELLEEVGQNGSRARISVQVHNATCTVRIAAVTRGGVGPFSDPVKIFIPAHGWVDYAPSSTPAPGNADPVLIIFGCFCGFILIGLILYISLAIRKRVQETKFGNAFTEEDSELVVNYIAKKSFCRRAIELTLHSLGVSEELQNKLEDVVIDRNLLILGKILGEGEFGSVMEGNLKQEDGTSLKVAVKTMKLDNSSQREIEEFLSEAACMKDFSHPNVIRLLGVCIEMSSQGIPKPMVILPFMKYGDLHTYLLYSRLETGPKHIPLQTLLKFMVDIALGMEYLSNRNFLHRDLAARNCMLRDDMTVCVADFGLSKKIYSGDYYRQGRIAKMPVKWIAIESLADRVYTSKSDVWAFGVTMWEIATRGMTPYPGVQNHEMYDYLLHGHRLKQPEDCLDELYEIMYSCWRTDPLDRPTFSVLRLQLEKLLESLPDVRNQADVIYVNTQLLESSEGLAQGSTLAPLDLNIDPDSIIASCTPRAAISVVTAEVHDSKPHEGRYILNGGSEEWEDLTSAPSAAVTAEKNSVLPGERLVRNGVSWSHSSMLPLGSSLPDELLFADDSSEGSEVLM

[7] = target: T1, Tyrosine-protein kinase Mer (Homo sapiens); conditions: at 1 µM
[8] = target: Hepatocyte growth factor receptor (Homo sapiens) (UniProt P08581); conditions: at 0.1 µM
[9] = target: Hepatocyte growth factor receptor (Homo sapiens) (UniProt P08581); conditions: at 1 µM
[10] = target: T2, Muscle, skeletal receptor tyrosine-protein kinase (Homo sapiens) (UniProt O15146); conditions: at 0.1 µM;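 also: values are mean inhibition of MuSK from the GSK PKIS kinase screening panel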
T2 sequence (whole entry): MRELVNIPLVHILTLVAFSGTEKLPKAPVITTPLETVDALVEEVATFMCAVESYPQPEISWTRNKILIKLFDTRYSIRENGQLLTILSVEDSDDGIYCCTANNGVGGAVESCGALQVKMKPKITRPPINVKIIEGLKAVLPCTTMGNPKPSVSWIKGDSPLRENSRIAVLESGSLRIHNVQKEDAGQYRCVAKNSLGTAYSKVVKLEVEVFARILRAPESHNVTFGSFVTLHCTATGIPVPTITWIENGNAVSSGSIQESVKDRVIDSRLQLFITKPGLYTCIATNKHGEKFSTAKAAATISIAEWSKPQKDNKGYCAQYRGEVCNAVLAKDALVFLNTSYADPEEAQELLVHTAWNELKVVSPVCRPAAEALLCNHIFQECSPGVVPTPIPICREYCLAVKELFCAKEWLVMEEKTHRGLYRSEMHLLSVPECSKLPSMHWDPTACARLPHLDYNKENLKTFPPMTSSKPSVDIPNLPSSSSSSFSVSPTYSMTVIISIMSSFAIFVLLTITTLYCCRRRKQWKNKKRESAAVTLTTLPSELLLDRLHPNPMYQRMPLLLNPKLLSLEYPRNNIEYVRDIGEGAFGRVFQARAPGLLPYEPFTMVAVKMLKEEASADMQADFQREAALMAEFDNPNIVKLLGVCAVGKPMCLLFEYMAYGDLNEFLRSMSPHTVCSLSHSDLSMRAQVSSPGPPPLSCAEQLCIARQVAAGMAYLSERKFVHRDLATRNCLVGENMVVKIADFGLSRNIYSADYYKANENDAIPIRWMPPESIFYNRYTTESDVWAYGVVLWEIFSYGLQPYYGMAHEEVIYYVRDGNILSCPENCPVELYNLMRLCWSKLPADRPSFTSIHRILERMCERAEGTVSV

Tyrosine-protein kinase Lyn (Homo sapiens), sequence (P07948 2-512 limits assumed): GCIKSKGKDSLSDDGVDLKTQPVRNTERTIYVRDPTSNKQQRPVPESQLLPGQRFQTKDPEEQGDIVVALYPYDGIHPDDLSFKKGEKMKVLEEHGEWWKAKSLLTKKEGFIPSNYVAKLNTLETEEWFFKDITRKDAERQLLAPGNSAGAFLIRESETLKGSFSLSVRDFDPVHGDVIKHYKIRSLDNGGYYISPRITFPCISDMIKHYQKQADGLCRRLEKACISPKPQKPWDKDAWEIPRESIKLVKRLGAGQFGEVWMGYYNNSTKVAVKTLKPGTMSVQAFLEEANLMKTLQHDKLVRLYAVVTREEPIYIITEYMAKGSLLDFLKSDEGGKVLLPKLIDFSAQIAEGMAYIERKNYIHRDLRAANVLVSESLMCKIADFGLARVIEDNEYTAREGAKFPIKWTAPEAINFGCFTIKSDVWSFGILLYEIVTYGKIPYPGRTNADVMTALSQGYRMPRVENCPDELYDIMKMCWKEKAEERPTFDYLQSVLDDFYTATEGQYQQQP
Hepatocyte growth factor receptor (Homo sapiens), sequence (P08581 whole entry): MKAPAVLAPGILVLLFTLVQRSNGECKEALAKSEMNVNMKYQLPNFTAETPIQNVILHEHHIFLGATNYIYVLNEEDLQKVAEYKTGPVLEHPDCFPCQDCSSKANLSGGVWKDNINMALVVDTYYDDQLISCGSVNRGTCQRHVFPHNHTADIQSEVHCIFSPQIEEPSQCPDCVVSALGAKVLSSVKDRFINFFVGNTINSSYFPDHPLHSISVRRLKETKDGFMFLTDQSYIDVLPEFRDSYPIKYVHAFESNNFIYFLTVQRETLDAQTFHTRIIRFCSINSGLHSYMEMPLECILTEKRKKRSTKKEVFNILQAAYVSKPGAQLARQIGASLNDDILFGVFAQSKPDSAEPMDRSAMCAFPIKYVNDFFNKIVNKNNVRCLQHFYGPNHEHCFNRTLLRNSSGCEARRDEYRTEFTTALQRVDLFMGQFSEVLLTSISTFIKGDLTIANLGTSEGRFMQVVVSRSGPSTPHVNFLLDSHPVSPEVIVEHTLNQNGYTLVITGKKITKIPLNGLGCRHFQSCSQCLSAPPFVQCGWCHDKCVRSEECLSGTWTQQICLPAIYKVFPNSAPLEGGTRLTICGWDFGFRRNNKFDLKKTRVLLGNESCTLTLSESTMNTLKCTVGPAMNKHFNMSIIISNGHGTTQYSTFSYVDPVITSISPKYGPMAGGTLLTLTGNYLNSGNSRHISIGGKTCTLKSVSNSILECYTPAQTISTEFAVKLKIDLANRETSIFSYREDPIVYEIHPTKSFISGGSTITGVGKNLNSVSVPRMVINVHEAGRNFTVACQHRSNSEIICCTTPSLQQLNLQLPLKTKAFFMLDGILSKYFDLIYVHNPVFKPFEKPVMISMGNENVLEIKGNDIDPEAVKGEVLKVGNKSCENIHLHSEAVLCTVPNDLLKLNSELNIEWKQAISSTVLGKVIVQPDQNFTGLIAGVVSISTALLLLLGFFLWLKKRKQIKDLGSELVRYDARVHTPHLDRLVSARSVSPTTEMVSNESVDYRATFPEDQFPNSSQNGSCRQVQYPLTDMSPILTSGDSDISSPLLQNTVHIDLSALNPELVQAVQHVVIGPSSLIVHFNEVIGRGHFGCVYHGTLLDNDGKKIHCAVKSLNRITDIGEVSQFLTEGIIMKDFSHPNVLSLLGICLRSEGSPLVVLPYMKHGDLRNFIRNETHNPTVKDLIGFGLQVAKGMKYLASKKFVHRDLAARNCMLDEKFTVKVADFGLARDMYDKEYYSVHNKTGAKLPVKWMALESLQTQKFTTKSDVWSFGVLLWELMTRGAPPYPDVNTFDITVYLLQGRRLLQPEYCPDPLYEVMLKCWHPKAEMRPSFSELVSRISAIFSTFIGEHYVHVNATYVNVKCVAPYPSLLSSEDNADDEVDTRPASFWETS
Leukocyte tyrosine kinase receptor (Homo sapiens), sequence (P29376 whole entry): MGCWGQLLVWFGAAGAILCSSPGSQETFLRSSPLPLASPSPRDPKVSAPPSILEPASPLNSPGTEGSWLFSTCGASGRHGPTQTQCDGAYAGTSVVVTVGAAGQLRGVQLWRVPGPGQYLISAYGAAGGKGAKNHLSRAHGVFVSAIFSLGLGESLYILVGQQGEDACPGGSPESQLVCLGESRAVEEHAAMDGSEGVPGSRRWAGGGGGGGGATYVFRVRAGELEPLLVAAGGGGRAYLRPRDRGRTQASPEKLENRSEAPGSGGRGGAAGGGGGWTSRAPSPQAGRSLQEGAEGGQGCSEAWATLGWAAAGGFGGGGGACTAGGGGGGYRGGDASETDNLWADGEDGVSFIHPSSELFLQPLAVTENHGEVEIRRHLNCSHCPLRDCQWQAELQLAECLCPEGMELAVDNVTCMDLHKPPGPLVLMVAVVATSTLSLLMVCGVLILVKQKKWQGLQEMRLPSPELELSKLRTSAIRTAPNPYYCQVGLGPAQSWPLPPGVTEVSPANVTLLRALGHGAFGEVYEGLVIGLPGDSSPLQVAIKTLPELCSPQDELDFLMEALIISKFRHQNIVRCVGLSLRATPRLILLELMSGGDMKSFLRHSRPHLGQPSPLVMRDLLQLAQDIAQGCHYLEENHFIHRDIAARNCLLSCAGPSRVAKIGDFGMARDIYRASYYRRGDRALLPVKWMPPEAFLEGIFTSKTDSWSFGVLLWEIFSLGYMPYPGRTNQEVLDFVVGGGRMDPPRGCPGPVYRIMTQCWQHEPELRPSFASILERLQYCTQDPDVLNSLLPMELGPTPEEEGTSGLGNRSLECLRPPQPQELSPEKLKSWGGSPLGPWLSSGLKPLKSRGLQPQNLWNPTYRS

SMILES	inhibition [1]	inhibition [2]	inhibition [3]	inhibition [4]	inhibition [5]	inhibition [6]	inhibition [7]	inhibition [8]	inhibition [9]	inhibition [10]
CCn1c(-c2nonc2N)nc2c(C#CC(C)(C)O)ncc(OC[C@@H]3CCCN3)c21	2.22%	2.35%	1.33%	1.2%	1.89%	-0.41%	-0.43%	5.01%	5.81%	-2.15%
CCn1c(-c2nonc2N)nc2c(C#CC(C)(C)O)ncc(OCC3CCNCC3)c21	5.07%	3.39%	7.23%	1.8%	5.79%	1.17%	1.7%	1.64%	2.5%	4.04%
NC(=O)c1sc(-n2cnc3cc(C(F)(F)F)ccc32)cc1OCc1ccccc1Br	4.03%	3.08%	4.62%	2.14%	3.91%	-1.59%	4.52%	-0.38%	8.07%	1.36%
Cc1cc(-c2ccco2)cc(C)c1/C=C/c1cncc(-c2nn[nH]n2)c1	1.64%	1.98%	5.29%	2.99%	3.6%	0.26%	3.44%	4.92%	3.8%	-1.44%
COc1cc2c(cc1Nc1nc(Nc3ccsc3C(N)=O)c3cc[nH]c3n1)N(C(=O)CN(C)C)CCC2	94.9%	3.9%	5.94%	2.54%	2.25%	1.81%	6.9%	6.76%	7.29%	3.98%
COc1cc(C=NNc2ncnc3c2cnn3Cc2ccccc2)ccc1O	-1.02%	7.35%	41.8%	3.91%	35.4%	0.56%	6.34%	-3.62%	7.19%	-1.07%
CCn1c(-c2nonc2N)nc2c(C#CC(C)(C)O)nc(O[C@@H](CN)c3ccccc3)cc21	76.6%	2.08%	22.1%	0.81%	16.8%	0.05%	0.57%	3.67%	-0.12%	-1.29%
COc1cccc(COc2cc(-n3cnc4ccccc43)sc2C(N)=O)c1	2.93%	-0.93%	-1.31%	-1.21%	-1.14%	-2.89%	-0.86%	4.83%	2.86%	-1.3%
Fc1ccc(-c2ncn(C3CCNCC3)c2-c2ccnc(Oc3ccccc3)n2)cc1	1.61%	2.38%	2.64%	0.89%	1.56%	0.77%	6.11%	5.19%	0.34%	1.71%
NS(=O)(=O)c1ccc(N/C=C2\C(=O)Nc3ccc4ncsc4c32)cc1	10.4%	6.6%	28.3%	2.87%	22.1%	0.39%	7.72%	14.9%	43.3%	11%
COc1cccc(-n2ncc3c(N/N=C/c4ccncc4)ncnc32)c1	6.38%	49%	87.5%	43.2%	85%	6.35%	39.2%	18.9%	49.5%	11.1%
CCn1c(-c2nonc2N)nc2c(C#CCN)ncc(OCCCN)c21	-1.19%	0.47%	2.24%	1.28%	0.49%	0.13%	0.01%	0.78%	4.36%	2.41%
Nc1nonc1-c1nc2cnccc2n1C1CCCCC1	2.35%	-2.05%	1.3%	-1.46%	-0.59%	-0.72%	1.5%	-2.89%	7.05%	-1.73%
NS(=O)(=O)c1ccc(-c2ccc3c(NC(=O)C4CC4)n[nH]c3c2)cc1	-0.4%	2.87%	3.71%	1.42%	3.29%	0.15%	4.26%	-4.19%	0.32%	3.88%
